93 compounds from PubChem BioAssay AID2544 (Sanford-Burnham Center for Chemical Genomics, 2010) can be followed below.

Molecules are shown by their SMILES. Out of some 330,000 compounds screened, about 390 (0.12%) were called active.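 Rule for the calls: active = inhibition reaching a set limit with compound at 10 µM in the primary screen (cut at about 35% in these data); inactive = the rest.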 For the sample, actives were picked, then their nearest neighbours and some compounds at random.

For this assay, the target named is Intestinal-type alkaline phosphatase (Homo sapiens) (UniProt P09923). Briefly: human IAP inhibitors, primary screen, biochemical, luminescence, uHTS (AID 2544).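 Note: plate controls were DMSO wells with enzyme for no effect and no-enzyme buffer wells for full effect.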 As to conditions: purified IAP, CDP-Star luminescence, 30 min; at 10 µM; stronger effect = higher value.
Intestinal-type alkaline phosphatase (Homo sapiens), sequence (P09923 whole entry, looked up): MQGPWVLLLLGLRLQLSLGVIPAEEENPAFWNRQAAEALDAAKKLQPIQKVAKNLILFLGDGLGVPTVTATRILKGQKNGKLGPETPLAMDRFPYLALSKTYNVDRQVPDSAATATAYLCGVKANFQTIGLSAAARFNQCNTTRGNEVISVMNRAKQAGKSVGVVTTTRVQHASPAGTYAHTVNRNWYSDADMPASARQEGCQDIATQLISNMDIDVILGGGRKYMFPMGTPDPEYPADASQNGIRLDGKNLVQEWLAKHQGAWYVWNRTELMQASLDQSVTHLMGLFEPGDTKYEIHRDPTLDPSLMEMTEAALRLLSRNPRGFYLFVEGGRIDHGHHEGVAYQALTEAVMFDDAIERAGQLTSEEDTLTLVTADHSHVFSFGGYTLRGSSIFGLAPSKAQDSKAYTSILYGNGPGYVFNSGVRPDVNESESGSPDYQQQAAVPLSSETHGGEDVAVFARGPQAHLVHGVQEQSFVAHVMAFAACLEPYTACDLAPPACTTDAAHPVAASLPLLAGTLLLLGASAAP
One may read the inhibition as the relative decrease from the control value, in per cent. `Cc1cc(C)c2c(Cn3ccnc3)cc(=O)oc2c1`: the inhibition was -7% (inactive).
The result for `COc1ccccc1C1CCN(C(=S)Nc2ccc(Br)cc2)CC1` reads 5.9% (inactive); that for `CCOCCCN(C(=O)Cn1nnc(-c2ccc(OC)c(OC)c2)n1)C(CC)C(=O)NC1CCCC1` (stereo not drawn), -21.9% (inactive).
The figure for `Cc1ccc(C(=O)NNC2=Nc3cc([N+](=O)[O-])ccc3OC2)cc1` is -72.1% (inactive); for `Cc1ccc(CNC(=O)c2cc(-c3ccccc3C)n(CC3CC(c4cccc([N+](=O)[O-])c4)=NO3)n2)cc1` (stereo not drawn) it is 17% (inactive); for `OCCC#Cc1ccc(CN2CCN(Cc3ccsc3)C(CCO)C2)cc1` (stereo not drawn) it is 12.2% (inactive).
The figure for `Cc1cccc(-n2c(O)c(C=Nc3ccccc3N)c(=O)[nH]c2=O)c1` is 14.1% (inactive); for `CSc1ccc(CNC(=O)c2ccc(NC(=O)C3=CSCCO3)cc2)cc1` it is 17.2% (inactive).
As for `CCCCc1nc(NCCN)c(C#N)c2c1CSC(C)(C)C2`, the inhibition was 6.8% (inactive).
The figure for `CC(C)(C)OC(=O)N1CCC(NC(=O)c2[nH]cnc2C(=O)N[C@@H](Cc2ccccc2)C(=O)OCc2ccccc2)CC1` is -35.2% (inactive); for `Cc1cc(-c2nnc(SCC(=O)Nc3ccc(F)cc3)n2N)n[nH]1` it is -8.7% (inactive); for `Cc1ccc(C(C)(C)C)c(OCCCCN2CCCC2)c1` it is 10.8% (inactive).
Take `Cc1c(C(=O)OC(C)C)sc(NC(=O)c2cccnc2)c1C#N`: the inhibition was -1.7% (inactive).
The figure for `CN(C(=O)COc1nnc(-c2cccs2)c(-c2cccs2)n1)c1ccccc1` is -23.1% (inactive); for `CC(=O)Nc1ccc(S(=O)(=O)NCC(=O)OCC(=O)c2ccc[nH]2)cc1` it is 5.4% (inactive).
The result for `COc1ccc(CNC(=O)c2c[nH]c3c(OC)cc(OC)cc3c2=O)cc1` reads -24.3% (inactive); that for `COc1ccc2c(c1OC)C(=O)N(c1ncn[nH]1)C2`, 39.6% (active).
As for `O=C(COC(=O)Cc1c[nH]c2ccccc12)NCCc1ccccc1`, the inhibition is 14.4% (inactive).
The result for `c1ccc(CSCCc2ccncc2)cc1` reads 39.6% (active); that for `Cc1ccc(-n2c(C)nnc2SCC(=O)NC2CC2)cc1`, -12.6% (inactive); that for `Nc1nnc(SCC(=O)NCC(=O)Nc2ccc(F)c(F)c2F)s1`, -11.7% (inactive).
The result for `Cn1c(=O)c2sccc2n(Cc2ccc(Br)cc2)c1=O` reads 38.1% (active); that for `CC(=O)c1ccc(S(=O)(=O)Nc2ccc(-c3ccc4nncn4n3)cc2)cc1`, -1.5% (inactive).
The result for `CS(=O)(=O)N(CC(=O)N1CCOCC1)c1cccc(Cl)c1Cl` reads -16.2% (inactive); that for `CSC1=NC2(C)CCCCC2C12C=CC(=O)C=C2` (stereo not drawn), 12.2% (inactive); that for `CCc1ccccc1NC(=S)N(CCN1CCCCCC1)Cc1ccco1`, -3.8% (inactive).
For the compound `O=C(NCCCc1ccccc1)C1CCC(CNc2c(N3CCCCC3)c(=O)c2=O)CC1` (stereo not drawn), the inhibition was -6.9% (inactive).
The result for `Cc1ccc(N=C2SCCCN2C(=O)c2cccc(N3C(=O)CCC3=O)c2)cc1Cl` reads -21.5% (inactive); that for `COc1ccc(Nc2cc(=O)n(-c3ccccc3)c3c2c(=O)n(C)c(=O)n3C)cc1`, 3.3% (inactive); that for `CCOCc1nnc(NC(=O)CCS(=O)(=O)Cc2ccccc2)s1`, -9.2% (inactive).
The figure for `O=C(NCCCN1CCCCC1)C1CC(=O)N(CCc2ccccc2)C1` (stereo not drawn) is -4.4% (inactive).
The result for `O=C(CNC(=O)c1cc(=O)[nH]c2ccccc12)Nc1ccc(F)c(F)c1` reads -5.1% (inactive).
Take `Cc1ccc(C(=O)N(CC(=O)NC2CCCC2)c2ccc(F)cc2)s1`: the inhibition is -20.5% (inactive).
The result for `CCOC(=O)c1[nH]cnc1C(=O)NC1CCCCC1` reads -28.7% (inactive); that for `CN(Cc1ccccc1Cl)C(=O)C1CCC(=O)N(CCc2cccc(F)c2)C1` (stereo not drawn), -4.4% (inactive).
The figure for `COc1ccc(C2C(C#N)=C(N)N(c3ncn[nH]3)C3=C2C(=O)CCC3)cc1` (stereo not drawn) is 6.9% (inactive); for `CCN(CC(=O)Nc1ccc2c(c1)OCCO2)Cc1cc(=O)oc2cc(C)c(C)cc12` it is 5% (inactive).
The result for `CCOC(=O)c1ccc(NC(=S)Nc2cc(C)cc(C)n2)cc1` reads -2% (inactive).
As for `CCCCc1ccc(NC(=S)N2CCCC(CO)C2)cc1` (stereo not drawn), the inhibition was 7.5% (inactive).
The figure for `CCS(=O)(=O)N1CCC(N2CCN(c3ccccc3)CC2)CC1` is 15% (inactive); for `CC(Oc1ccccc1)C(=O)NN1Cc2ccccc2C1=N` (stereo not drawn) it is -9.2% (inactive); for `Cc1ccc(S(=O)(=O)Nc2ccc(F)c(S(=O)(=O)N3CCOCC3)c2)cc1` it is -6.7% (inactive).
The figure for `COc1ccc2c(c1OC)C(=O)N(c1ccc(O)cc1)C2` is -4.8% (inactive).
On to `O=C(CN1C(=O)NC(Cc2c[nH]c3ccccc23)C1=O)Nc1ccccc1C(F)(F)F` (stereo not drawn), for which the inhibition was -22.4% (inactive).
The result for `O=C(CCCl)Nc1ccc(S(=O)(=O)NCc2ccco2)cc1` reads 7.1% (inactive); that for `CCC(C)C(=O)Nc1ccccc1N1CCN(c2ccc(F)cc2)CC1` (stereo not drawn), 42.4% (active).
For `COc1cc([N+](=O)[O-])ccc1NC(=S)N1CCN(c2ccccn2)CC1`, the inhibition was 6.4% (inactive).
Regarding `CCOC(=O)c1ccc(NC(=O)CCn2c(=O)oc3ccccc32)cc1`, the inhibition was -9.6% (inactive).
The figure for `COc1cccc(CNS(=O)(=O)c2ccc3c(c2)CC(C)N3C(=O)C2CCC2)c1` (stereo not drawn) is 4.9% (inactive).
The figure for `COCCSc1nnc(NC(=O)CCS(=O)(=O)Cc2ccccc2)s1` is 35.1% (active); for `CS(=O)(=O)Nc1ccccc1C(=O)OCC(=O)NC1CC1` it is -0.7% (inactive).
Take `CC(=O)c1ccc(NC(=O)C2CCCN2S(=O)(=O)c2cccs2)cc1` (stereo not drawn): the inhibition is 37.2% (active).
The figure for `Cc1ccn2c(=O)c(C(=O)NCCC3=CCCCC3)c(O)nc2c1` is 6.8% (inactive); for `Cc1cc(N)n2nc(-c3ccc(C(C)(C)C)cc3)cc2n1` it is -9% (inactive).
Consider `CC(Sc1cccc[n+]1[O-])C(=O)Nc1cccc(S(=O)(=O)N2CCOCC2)c1` (stereo not drawn), for which the inhibition was -16.4% (inactive).
Turning to `c1ccc(-c2nnc3n2NC(c2ccc4c(c2)OCO4)S3)cc1` (stereo not drawn), the inhibition was -10.6% (inactive).
The figure for `c1csc(-c2nnc(COc3ncnc4sccc34)o2)c1` is 13.5% (inactive); for `CCc1c(C)nc(N)n2c(SCC(=O)NC3CCCCC3)nnc12` it is -2.5% (inactive); for `COc1ccc(/C=C2\N=C3CCCN3C2=O)cc1` it is 7.3% (inactive).
With `CC(C)(C)C(=O)N(Cc1ccccc1)c1ccccn1`, the inhibition was -10.9% (inactive).
Regarding `O=C(CSc1nccn1-c1cccc(F)c1)NC1CCCC1`, the inhibition is 2.7% (inactive).
The result for `O=C(NCc1ccc2c(c1)OCO2)C1CCCN(S(=O)(=O)c2cccs2)C1` (stereo not drawn) reads 17.9% (inactive); that for `Oc1ccc(CNc2ccccc2O)cc1`, -0.8% (inactive); that for `C=CCn1c(=S)sc2c(=O)[nH]c(C)nc21`, -10.3% (inactive).
With `CC(C(=O)N1CCc2ccccc21)N(C)CC(=O)Nc1ccc(F)cc1` (stereo not drawn), the inhibition was 22.6% (inactive).
The figure for `CC1(C)O[C@@H]2[C@H](O1)[C@@H](COS(=O)(=O)O)O[C@H]2n1cnc2c(=O)[nH]cnc21` is -9% (inactive).
The figure for `CCn1c(C)nc2c1C(=O)c1ccccc1C2=O` is 1.5% (inactive).
The result for `CC1(C)OC(=O)C(=CNC(CO)C(=O)O)C(=O)O1` (stereo not drawn) reads 4.1% (inactive); that for `Cc1c(C=O)c2ccccn2c1C(=O)c1ccncc1`, 35.9% (active); that for `O=C1N(c2ccc(Cl)cc2)C(c2ccc(Cl)cc2)N2CCCN12` (stereo not drawn), 0.2% (inactive).
For the compound `Cc1csc(NC(=O)CSc2nc(=O)n(CCCN(C)C)c3c2CCC3)n1`, the inhibition was 6.4% (inactive).
The result for `Cc1c(Cl)cccc1NC(=O)[C@@]1(CC(=O)O)CC(/C=C/c2ccccc2)=NO1` reads 11% (inactive).
As for `O=C(CN1CCC(NC(=O)C2CC2)CC1)Nc1ccccc1[N+](=O)[O-]`, the inhibition is 1.9% (inactive).
The result for `O=C1CN(C(=O)COC(=O)c2cnc(Cl)c(Cl)c2)c2ccccc2N1` reads 6.4% (inactive); that for `CCc1cc2c(=O)c(-c3ccon3)c(N)oc2cc1OC`, 6.6% (inactive).
On to `CC(C)(C)c1ccc(/C=C2\Oc3c(ccc(O)c3CN3CCN(CCO)CC3)C2=O)cc1`, for which the inhibition is 8.9% (inactive).
On to `CSc1ccc(S(=O)(=O)Nc2cccc(F)c2)cc1`, for which the inhibition was 7% (inactive).
For the compound `CC1CCCCC1NC(=O)c1cn(C)c2ccc(S(=O)(=O)N3CCOCC3)cc2c1=O` (stereo not drawn), the inhibition is -21.4% (inactive).
The figure for `CCOC(=O)COc1cc(OCC(=O)OCC)c2c(=O)cc(-c3ccccc3)oc2c1` is -22.1% (inactive); for `COc1cccc(/C=C2/SC(=S)N(CC(=O)NC3C=CS(=O)(=O)C3)C2=O)c1` (stereo not drawn) it is -52% (inactive); for `COC(=O)c1cc2c(ccn2C)n1C` it is 15.7% (inactive).
The result for `COc1ccc(-c2nc3cc(C)ccn3c2NC2CCCCC2)cc1SC1CCCCC1` reads 18.9% (inactive); that for `COc1ccccc1C(CNC(=O)c1ccc(C)c(S(=O)(=O)N2CCCCC2)c1)N(C)C` (stereo not drawn), -3.4% (inactive); that for `COc1cccc(C(=O)n2ccc(-c3cccs3)n2)c1`, 0.5% (inactive).
Take `Cc1c(NC(=O)CN2C(=O)C(=O)N(Cc3ccccc3)C2=O)c(=O)n(-c2ccccc2)n1C`: the inhibition is 8.1% (inactive).
The result for `CN=C1SC(CC(=O)Nc2ccc(C(=O)O)cc2)C(=O)N1C` (stereo not drawn) reads 15.6% (inactive).
The result for `CCN(CC(=O)NCc1ccc(Cl)cc1)C(=O)c1c(C)noc1C` reads -14.3% (inactive); that for `CCOc1ccc(NC(=O)CN(C)C(=O)CCSc2ccc(F)cc2)cc1OCC`, -1.7% (inactive); that for `Cc1cc(NC(=O)C(C)N2C(=O)c3ccccc3S2(=O)=O)no1` (stereo not drawn), -15.1% (inactive).
The figure for `CN1/C(=c2/s/c(=C3/C(=O)N(c4ccccc4)NC3=Nc3ccccc3)n(C)c2=O)C(C)(C)c2ccccc21` is 35% (active).
Regarding `Cc1ccc(-n2ncc3c(Nc4cccc(C(=O)O)c4)ncnc32)cc1`, the inhibition was 17.6% (inactive).
Turning to `COc1ccc(Cl)cc1-n1c(=S)sc2c(=O)n(-c3ccc(F)cc3)c(SCC(=O)O)nc21`, the inhibition is 10.8% (inactive).
The result for `COc1ccc(N2CCN(C(=O)COC(=O)c3cccc(S(=O)(=O)Nc4ccccc4OC)c3)CC2)cc1` reads 9.2% (inactive).
